The test system of experiment [1] is Wnt5a (protein binding on small-molecule microarray). The experiment can be described thus: Wnt5a binders on small-molecule microarray, primary screen, biophysical, 635/667 nm fluorescence (AID 1142).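 Also: fluorescence read at 667 nm with signal to noise per printed feature.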 To be noted: 635 nm fluorescence, higher = more signal.
Experiment [2] can be described thus: cell viability in Huh7 cells, primary screen, cytotoxicity control for HCV replication inhibitor project, CellTiter-Glo luminescence, basal, 48 h (AID 1143).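 Also: Huh7 hepatoma cells carrying a hepatitis C replication reporter with no stimulus; test concentration not given here.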 To be noted: Huh7 HCV replicon, higher = more signal, called active from +8 up or from −8 down. In general terms: In ATP-based viability assays light output follows the ATP content of the culture.
A short description of experiment [3]: P. aeruginosa biofilm formation inhibitors, primary screen, PAO1 strain, BacTiter-Glo luminescence, LB-PBS (AID 1144). To be noted: 12 h, higher = more signal.
Experiment [4] can be described thus: CREB reporter modulators without forskolin, primary screen, cell-based, PC12, CRE-LacZ reporter, unstimulated (AID 1145). Particulars: no forskolin, luminescence, 4.5 h, higher = more signal, called active from +8 up or from −8 down.
Experiment [5] can be described thus: CREB reporter modulators under forskolin, primary screen, cell-based, PC12, CRE-LacZ reporter, forskolin-stimulated (AID 1146).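 Also: PC12 cells with 6xCRE LacZ reporter stimulated by forskolin 10 µM; beta-galactosidase reporter signal reflecting CREB driven transcription.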 To be noted: luminescence, 4.5 h, higher = more signal, called active from +8 up or from −8 down.
Experiment [6] has as its target Streptavidin (Streptomyces avidinii) (UniProt P22629). In words: streptavidin binders on small-molecule microarray, primary screen, artefact control for SMM compound annotation, biophysical, 635/667 nm fluorescence (AID 1147).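 Also: signal reflects streptavidin binding to arrayed compounds as a control protein.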 Particulars: streptavidin binding, higher = more signal.
Experiment [7] is described as follows: small-molecule binders of probe aInhba, primary screen, biochemical, small-molecule microarray, 635/667 nm fluorescence (AID 1148).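 Also: score merges 667nm spot fluorescence with signal-to-noise for antibody binding to printed compounds.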 To be noted: higher = more signal.
For experiment [8], the target named is Torsin-1A (Homo sapiens) (UniProt O14656). The experiment can be described thus: torsin A binders from cell lysate, primary screen, small-molecule microarray, wild-type, 635/667 nm (AID 1149). To be noted: COS7 hTOR1A-WT lysate, 635 nm fluorescence, higher = more signal.
For experiment [9] the target is unchanged. In words: small-molecule binders of mutant TOR1A in lysate, primary screen, cell lysate, small-molecule microarray, COS7 lysate, 635/667 nm fluorescence (AID 1150).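 Also: score pools 667 nm emission and signal to noise measuring lysate protein binding.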 Particulars: COS7 hTOR1A mutant lysate, 635 nm fluorescence, higher = more signal.
Experiment [10] relates to Sonic hedgehog protein (Shh). The experiment can be described thus: small-molecule binders of Shh protein, primary screen, biochemical, small-molecule microarray, 635/667 nm fluorescence (AID 1151).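 Also: Shh protein binding to compounds spotted on small-molecule microarray slides; score combines spot fluorescence intensity with signal-to-noise across triplicate slides.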 To be noted: small-molecule microarray binding, 635 nm fluorescence; higher = more signal.

Molecules are shown by their SMILES. Active and inactive are the calls of the source. Unless noted, no rule for the calls is given here.

Sequence of Streptavidin (Streptomyces avidinii) (P22629 whole entry, looked up): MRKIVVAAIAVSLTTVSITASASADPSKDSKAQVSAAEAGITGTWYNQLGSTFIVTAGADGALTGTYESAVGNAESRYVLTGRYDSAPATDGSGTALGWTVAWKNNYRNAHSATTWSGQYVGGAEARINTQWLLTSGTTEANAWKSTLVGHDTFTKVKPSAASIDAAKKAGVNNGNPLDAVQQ
Sequence of Torsin-1A (Homo sapiens) (O14656 whole entry, looked up): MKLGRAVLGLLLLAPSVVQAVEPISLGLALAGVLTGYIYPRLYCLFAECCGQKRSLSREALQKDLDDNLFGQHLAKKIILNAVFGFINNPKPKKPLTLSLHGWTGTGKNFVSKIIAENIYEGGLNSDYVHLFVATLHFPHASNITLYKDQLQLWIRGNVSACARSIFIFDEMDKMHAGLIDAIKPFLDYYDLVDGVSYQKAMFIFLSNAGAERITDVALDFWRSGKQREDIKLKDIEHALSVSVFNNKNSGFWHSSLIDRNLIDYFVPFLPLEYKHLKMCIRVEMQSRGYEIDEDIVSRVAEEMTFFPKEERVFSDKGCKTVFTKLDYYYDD

On to `COC(=O)[C@@]1(Cc2ccc(OC)cc2)[C@@H]2C(=CC(=O)[C@H]2CC(=O)C(=O)N2CCCC2)CN1C(=O)c1ccccc1`, for which the composite z-score in experiment [1] is 0.292; in experiment [6], 0.571; in experiment [7] it was 0.0694; with Torsin-1A (Homo sapiens) [8], -0.234; with Torsin-1A (Homo sapiens) [9], 0.31; in experiment [10], -1.35. Moreover, the z-score was -1.76 (inactive) in [2], 0.745 (inactive) in experiment [3], -0.754 (inactive) in [4] and 0.0528 (inactive) in experiment [5].

For `C=CC[C@]1(C(=O)NCc2ccccc2)N=C(c2ccc(OCCCO)cc2)O[C@H]1c1ccccc1N=[N+]=[N-]`, the composite z-score in experiment [1] is 0.713; in experiment [6] it was 2.21; in experiment [7], -0.0468; in the experiment with Torsin-1A (Homo sapiens) [8], 0.818; with Torsin-1A (Homo sapiens) [9], 0.787; in experiment [10], -0.231. Besides, the z-score was -3.2 (inactive) in experiment [2], -0.00841 (inactive) in experiment [3], 1.49 (inactive) in experiment [4] and -0.967 (inactive) in [5].

As to `CCOC(=O)C[C@H]1[C@H](OC(=O)c2ccc(-c3ccccc3)cc2)[C@@H](NC(=O)Cc2ccc(OC)cc2)c2cc(OCCCO)ccc2N1C(=O)c1ccccc1`, the composite z-score in experiment [1] was 0.118; in [6], -0.0322; in experiment [7] it was -0.0645; in the experiment with Torsin-1A (Homo sapiens) [8], -0.36; with Torsin-1A (Homo sapiens) [9] it was 0.023; in experiment [10] it was 0.265. Moreover, the z-score in experiment [2] is -1.02 (inactive); in [3] it was 0.338 (inactive); in experiment [4] it was -0.505 (inactive); in experiment [5], -0.15 (inactive).

Take `COC(=O)[C@@]1(Cc2ccc(OC)cc2)[C@H]2c3cc(C(=O)N4CCCC4)n(Cc4ccc(O)c(OC)c4)c3C[C@H]2CN1C(=O)c1ccccc1`: the composite z-score in experiment [1] is 1.22; in experiment [6], 2.18; in experiment [7] it was 1.21; with Torsin-1A (Homo sapiens) [8] it was -0.208; with Torsin-1A (Homo sapiens) [9] it was 0.669; in [10], -0.466. Besides, the z-score in experiment [2] is -1.28 (inactive); in [3], -0.117 (inactive); in [4] it was 0.962 (inactive); in experiment [5] it was 0.549 (inactive).

Take `COc1ccc(C#Cc2ccc3c(c2)[C@]2(C(=O)N3)[C@H](c3ccccc3OCCO)N3[C@H](c4ccccc4)[C@H](c4ccccc4)OC(=O)[C@H]3[C@@H]2C(=O)Nc2nc3ccccc3s2)cc1`: the composite z-score turned out to be 0.469 in experiment [1]; 1.09 in experiment [6]; 1.06 in [7]; 0.0821 in the experiment with Torsin-1A (Homo sapiens) [8]; 0.479 with Torsin-1A (Homo sapiens) [9]; 1.52 in [10]. Moreover, the z-score in [2] was -1.62 (inactive); in experiment [3] it was -0.726 (inactive); in experiment [4], -1.28 (inactive); in [5] it was -1.38 (inactive).

For the compound `CC(C)=CCCC(C)=CC(O)C1C=CC2C(=O)N(C)C(=O)C2N1Nc1ccccc1` (stereo not given), the composite z-score in experiment [1] was 0.485; in experiment [6], 1.87; in experiment [7] it was 0.115; in the experiment with Torsin-1A (Homo sapiens) [8] it was -0.365; with Torsin-1A (Homo sapiens) [9], 0.178; in experiment [10], 1.32. The z-score in experiment [2] is -2.96 (inactive); in [3], -0.545 (inactive); in [4], -0.333 (inactive); in [5] it was -0.465 (inactive).

As to `CC(C)C(O)C1C=CC2C(=O)NC(=O)C2N1Nc1ccc(Cl)cc1Cl` (stereo not given), the composite z-score was -0.0055 in [1]; -0.204 in [6]; -0.0791 in experiment [7]; 0.41 in the experiment with Torsin-1A (Homo sapiens) [8]; 0.794 with Torsin-1A (Homo sapiens) [9]; 0.292 in experiment [10]. Besides, the z-score in [2] was -0.158 (inactive); in experiment [3], 0.0631 (inactive); in experiment [4] it was 0.246 (inactive); in [5] it was 0.0675 (inactive).

`C[C@H]1C2[C@H](Cc3ccccc3)NC(=O)[C@]23C(=O)N[C@H](Cc2ccccc2)C(=O)N2CCC[C@H]2C(=O)NC/C=C\C/C=C/C3[C@@H]2O[C@]12C` (stereo not given in full): the composite z-score in experiment [1] is 0.072; in experiment [6] it was 0.206; in experiment [7], -0.126; in the experiment with Torsin-1A (Homo sapiens) [8], 0.221; in the experiment with Torsin-1A (Homo sapiens) [9], 0.44; in experiment [10], 0.639. Moreover, the z-score is -0.832 (inactive) in [2], -1.44 (inactive) in [3], 0.403 (inactive) in experiment [4] and -0.399 (inactive) in [5].

`CC(C)C[C@@H]1NC(=O)[C@H](C(C)C)NC(=O)[C@@]23C(=O)N[C@@H](Cc4ccccc4)C2[C@H](C)[C@@]2(C)O[C@H]2C3/C=C/CC/C=C/CNC1=O` (stereo not given in full): the composite z-score in [1] was 0.513; in [6], 0.186; in experiment [7] it was 0.399; with Torsin-1A (Homo sapiens) [8], 0.356; with Torsin-1A (Homo sapiens) [9], 0.0386; in experiment [10], 1.71. For the same compound, the z-score in experiment [2] was -3.05 (inactive); in experiment [3], -1.07 (inactive); in [4], -0.319 (inactive); in experiment [5], -1.23 (inactive).

Consider `CCC[C@@H]1C[C@@]1(CCC)[C@@H](NS(=O)(=O)c1cccc2cccnc12)c1ccc(Cl)cc1`, for which the composite z-score is 0.0298 in [1]; 0.633 in experiment [6]; 0.0966 in experiment [7]; -0.405 with Torsin-1A (Homo sapiens) [8]; 0.177 with Torsin-1A (Homo sapiens) [9]; -1.33 in experiment [10]. Further, the z-score in experiment [2] is -2.15 (inactive); in [3], -0.0939 (inactive); in experiment [4], -0.754 (inactive); in experiment [5], 0.852 (inactive).

(Values after PubChem BioAssay.)
